# Source: PubChem BioAssay AID2685 (National Center for Advancing Translational Sciences (NCATS), 2010)
# Hit rate of the full screen: of about 320,000 compounds, about 2,100 (0.66%) were called active. Not shown: some 53% with an inconclusive outcome. Calls follow the shape of the dose curve; as a rule, active = well fitted inhibition curve with a large enough effect in the signal ratio, with a control signal flat (not every such curve was filed as active); inconclusive = small, poorly fitted or top-dose-only effect, or effect the other way, or a change in a side signal; inactive = flat fitted curve, though single readings scatter; the % refers to the signal ratio. The full list was thinned out, with actives kept by preference.
# Assay: qHTS Assay for Lipid Storage Modulators in Drosophila S3 Cells;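 as to cell number change: cells counted by Cell Tracker Red CMTPX staining in the red channel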
# Details: BODIPY lipid droplet fluorescence, 18-24 h, cells fed with added oleic acid; cell number change: measured here: cell count max response; series mostly up to 46.1 µM
# Method in brief: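 Drosophila S3 cells loaded with oleic acid (400 uM, as added) and compounds at several concentrations; lipid droplets imaged by 488-nm laser-scanning cytometry, 500–530 nm intensity and object ratio to cell channel. Percent activity normalized to 20 uM Triacsin C.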
# Potency is read from the fitted curve at half-maximal effect.
SMILES,Potency,cell number change [%],outcome
Cn1cnnc1SCCNS(=O)(=O)c1cccc([N+](=O)[O-])c1,inactive,3.23,–
O=C(NCc1cccc(Cl)c1)C1CCC(=O)N(CCN2CCOCC2)C1 (stereo not drawn),inactive,19,–
C[C@H](NC(=O)[C@H]1N2C(=O)c3ccccc3C2SC1(C)C)C(=O)N1CCCCC1 (stereo partly drawn),23.1 µM (active),-4.2,–
O=C(CCCN1C(=O)/C(=C/c2ccccc2Cl)SC1=S)NCCCN1CCOCC1,inactive,16.8,–
COC(=O)CCN(C(=O)c1ccc(OC(C)=O)cc1)c1ccccn1,inactive,6.03,–
CCN(Cc1ccccc1)Cc1cccc([N+](=O)[O-])c1,inactive,–,–
Clc1cc(CSc2ccccc2)nc(-c2ccccc2)n1,inactive,–,–
CCCCn1c(=O)[nH]c(=O)c2c1nc(-c1ccc(-c3ccc(F)cc3)o1)n2C,inactive,10.6,–
Cc1ccccc1OCCCCCNCCO,inactive,2.5,–
COC(=O)c1ccc2c(c1)C(C)(C)C(/C=C/c1ccc(O)cc1)=[N+]2C,5.17 µM (active),1,–
Cc1ccc(S(=O)(=O)NC(C(=O)N2CCOCCOCCOCCOCC2)C(C)C)cc1 (stereo not drawn),inactive,-9.21,–
CCn1cc(CN2CCC(Oc3ccc(C(=O)N4CCCCC4)cc3)CC2)cn1,inactive,–,–
CCCCNCCCOc1ccc(C)cc1Br,inactive,10,–
CC(C(=O)NC1CCCC1)N(C(=O)Cn1nnc(-c2ccc(F)cc2)n1)c1ccccc1F (stereo not drawn),inactive,-1.32,–
O=c1[nH]c(=O)n(Cc2ccc(Oc3ccccc3)cc2)cc1Br,18.4 µM (active),18.3,–
CCOC(=O)C1CCCN(S(=O)(=O)c2ccc(Br)s2)C1 (stereo not drawn),inactive,-14.8,–
CCOCCCNCc1c(Cl)cccc1Cl,inactive,5.68,–
Cc1ccc(S(=O)(=O)N2CCC(C(=O)NCCc3ccccc3)CC2)cc1,23.1 µM (active),-12.9,–
O=C(Nc1ccc(Br)cc1)C1CCCN(C2=NS(=O)(=O)c3ccccc32)C1 (stereo not drawn),inactive,0.774,–
O=C1/C(=C/c2ccc(Cl)cc2)SC(=S)N1CCC(=O)N1CCCCC1CCO (stereo not drawn),inactive,-22.1,–

SMILES,Potency,cell number change [%],outcome
CCC1CN(C(=O)N2CCC(C(=O)NCc3ccc(OC)cc3OC)CC2)c2ccccc2O1 (stereo not drawn),inactive,4.13,–
O=C(CCn1c(=O)[nH]c2ccsc2c1=O)N1CCN(Cc2ccc3c(c2)OCO3)CC1,inactive,–,–
COC(=O)C1=C(C)N(C)C(=O)NC1c1ccc(C)cc1 (stereo not drawn),inactive,-10.6,–
Cc1ccc(-c2c(C(=O)N/N=C/c3cccs3)nnn2-c2nonc2N)cc1,inactive,-27.4,–
CC(C)(C)c1csc(Sc2ncccc2[N+](=O)[O-])n1,inactive,-11.2,–
CCOC(=O)C1=C(CS(=O)(=O)c2ccc(Cl)cc2)NC(=O)NC1c1ccc(O)c(OC)c1 (stereo not drawn),inactive,23,–
CCCCCC(=O)N1CCN(CCN=CC2=C(O)CC(c3cccs3)CC2=O)CC1 (stereo not drawn),inactive,0.809,–
CC1CN(S(=O)(=O)c2ccc(C(=O)Nc3nnc(-c4ccccn4)o3)cc2)CC(C)O1 (stereo not drawn),inactive,10.4,–
CCCN(CC(=O)Nc1ccccc1C)C(=O)c1ccc(-c2ccc([N+](=O)[O-])cc2)o1,11.6 µM (active),–,–
Cc1ccc(C2=NNC(C(O)C(O)C(O)C(O)CO)S2)cc1 (stereo not drawn),23.1 µM (active),-6.96,–
COc1ccccc1-n1c(SCC(=O)N2CCOCC2)nc(O)cc1=O,inactive,-21.1,–
CC(C)Oc1ccc(CNC(=O)Cn2c(=O)c3cccn3c3cccnc32)cc1,inactive,-16.2,–
CCN(CC)CCCNC(=S)N(Cc1cccnc1)Cc1cc2cc(C)ccc2[nH]c1=O,inactive,5.5,–
CSCc1ccc(C(=O)NC2CC(C)(C)Cc3c2cnn3-c2ccc(F)cc2)o1 (stereo not drawn),25.9 µM (active),-25.2,–
O=c1c2nnn(-c3ccc(Br)cc3)c2ncn1Cc1ccccn1,inactive,17.2,–
CC(C)(C)c1ccc(NC(=O)c2cc[n+]([O-])cc2)cc1,inactive,27.8,–
Cc1cc(C)n2nc(C(=O)NNC(=O)c3ccc(Cl)cc3)nc2n1,18.4 µM (active),-28,–
CN(C)C(CNC(=O)c1ccc(S(=O)(=O)Nc2ccccc2)cc1)c1ccco1 (stereo not drawn),inactive,14.1,–
COc1ccc(/C=C/c2cc(C(F)(F)F)[nH]c(=O)n2)cc1OC,inactive,7.45,–
O=C(COc1coc(CN2CCN(c3ccccc3)CC2)cc1=O)NCC1CCCO1 (stereo not drawn),–,–,inactive [at 0.0737 µM]

SMILES,Potency,cell number change [%],outcome
COc1ccc(N(CC(=O)NCc2ccco2)S(=O)(=O)c2ccccc2)cc1,inactive,3.25,–
CC(=O)Nc1cccc(C(=O)/C=C/c2ccc(/C=C/C(=O)c3cccc(NC(C)=O)c3)cc2)c1,8.2 µM (active),-12.7,–
O=C(c1ccccc1Cl)N1CCSCC1,inactive,2.74,–
Cc1ccc(S(=O)(=O)NCC(=O)NCC(=O)N2CCC(C)CC2)cc1,inactive,27.4,–
C=CCNC(=O)/C(C#N)=C\c1cc(Cl)c(OCC)c(OC)c1,14.6 µM (active),-28.8,–
Cc1nc(-c2ccccc2)sc1-c1nc(-c2ccncc2)ncc1S(=O)(=O)c1ccccc1,inactive,12.5,–
COc1ccc(N2CCN(CC(O)COc3ccc4c(c3)CCC4)CC2)cc1 (stereo not drawn),inactive,10.4,–
COc1ccccc1NS(=O)(=O)c1cccc(C(=O)N2CCN(C/C=C/c3ccccc3)CC2)c1,inactive,-3.91,–
O=C(O)c1ccc(S(=O)(=O)/N=C2\C=C(Nc3ccccc3F)C(=O)c3ccccc32)cc1,6.51 µM (active),2.14,–
CS(=O)(=O)N(CC(=O)NCC1CCCO1)c1cccc(Cl)c1 (stereo not drawn),inactive,–,–
CCC(CC)NC(=O)COC(=O)c1ccc2c(c1)C(=O)N(Cc1ccco1)C2=O,inactive,-0.427,–
CCOc1ccc(/C=C/c2nc(C#N)c(NCCCOC)o2)cc1,18.4 µM (active),-10.5,–
O=C(Nc1nnc(SCC(=O)N2CCOCC2)s1)c1ccccc1,inactive,–,–
COc1ccc(CCNC(=O)C2CCN(c3nccc(C)n3)CC2)cc1,inactive,5.66,–
COc1ccc(N2CCN(C(=O)CN3C(=O)NC(C)(C4CC4)C3=O)CC2)cc1 (stereo not drawn),inactive,-22.3,–
Cc1cc(C)c(S(=O)(=O)Nc2nnc(C)s2)c(C)c1,inactive,-0.995,–
Cc1ccc(C(=O)c2c(NC(=O)CSc3nnc(N)s3)sc3c2CCCC3)cc1,18.4 µM (active),-2.02,–
Cc1cc(NC(=O)COc2ccc3oc4ccccc4c3c2)no1,inactive,-12.8,–
